Assay results: PubChem BioAssay AID1159580 (chemical genetic matrix, 2015)
Where “and” joins values, the source holds several entries; their conditions need not be identical. Identical values can stand only once. About 2,000 (36%) of roughly 5,500 compounds were called active. Roughly 18% stayed inconclusive and do not appear here. No stated cut-off is given here; in the data, active means normalized growth mostly below about 0.91 (no sharp cut-off); inconclusive means no clear call, values can overlap the other calls; inactive means mostly above about 0.92. Some of the results follow. Some structures have more than one record in an assay (separate samples or runs), and their calls can disagree.

Assay: chemical genetic growth profiling, strain panel (AID 1159580);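 further: tested at 20 µM; growth read once vehicle control cultures reached saturation at 30 °C; 1 = growth at the plate median or of vehicle wells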
Conditions: growth OD

Measured: normalized growth

O=C(CCCN1CCC(O)(c2ccc(Cl)cc2)CC1)c1ccc(F)cc1
active: S. cerevisiae deletion strains, locus YJR075W, strain HOC1, stronger effect = lower value 0.819 | S. cerevisiae deletion strains, locus YKR001C, strain vps1, stronger effect = lower value 0.247 | S. cerevisiae deletion strains, locus YLR027C, strain aat2, stronger effect = lower value 0.911 | S. cerevisiae deletion strains, locus YLR039C, strain RIC1, stronger effect = lower value 1.39 [resistant] | S. cerevisiae deletion strains, locus YLR058C, strain SHM2, stronger effect = lower value 0.746 | S. cerevisiae deletion strains, locus YLR268W, strain sec22, stronger effect = lower value 0.794 | S. cerevisiae deletion strains, locus YLR320W, strain mms22, stronger effect = lower value 0.49 | S. cerevisiae deletion strains, locus YLR330W, strain CHS5, stronger effect = lower value 0.849 | S. cerevisiae deletion strains, locus YLR342W, strain FKS1 (second series), stronger effect = lower value 0.726 | S. cerevisiae deletion strains, locus YLR357W, strain rsc2, stronger effect = lower value 1.19 [resistant] | S. cerevisiae deletion strains, locus YLR418C, strain cdc73, stronger effect = lower value 0.496 | S. cerevisiae deletion strains, locus YML016C, strain PPZ1, stronger effect = lower value 0.915 | S. cerevisiae deletion strains, locus YML032C, strain rad52, stronger effect = lower value 0.82 | S. cerevisiae deletion strains, locus YMR058W, strain fet3, stronger effect = lower value 0.821 | S. cerevisiae deletion strains, locus YMR125W, strain sto1, stronger effect = lower value 0.876 | S. cerevisiae deletion strains, locus YMR223W, strain ubp8, stronger effect = lower value 0.8 | S. cerevisiae deletion strains, locus YMR307W, strain GAS1, stronger effect = lower value 0.526 | S. cerevisiae deletion strains, locus YNL067W, strain RPL9B, stronger effect = lower value 0.844 | S. cerevisiae deletion strains, locus YNL071W, strain lat1, stronger effect = lower value 0.552 | S. cerevisiae deletion strains, locus YNL175C, strain NOP13, stronger effect = lower value 0.664 | S. cerevisiae deletion strains, locus YNL233W, strain BNI4, stronger effect = lower value 0.751 | S. cerevisiae deletion strains, locus YNL248C, strain rpa49, stronger effect = lower value 0.818 | S. cerevisiae deletion strains, locus YNL307C, strain MCK1, stronger effect = lower value 0.815 | S. cerevisiae deletion strains, locus YNL322C, strain KRE1 (second series), stronger effect = lower value 1.11 [resistant] | S. cerevisiae deletion strains, locus YNL322C, strain KRE1, stronger effect = lower value 0.884 | S. cerevisiae deletion strains, locus YNR052C, strain pop2, stronger effect = lower value 0.737 | S. cerevisiae deletion strains, locus YOR001W, strain rrp6, stronger effect = lower value 0.871 | S. cerevisiae deletion strains, locus YOR070C, strain gyp1, stronger effect = lower value 0.29 | S. cerevisiae deletion strains, locus YOR184W, strain ser1, stronger effect = lower value 0.847 | S. cerevisiae deletion strains, locus YOR270C, strain vph1, stronger effect = lower value 0.381 | S. cerevisiae deletion strains, locus YOR290C, strain snf2, stronger effect = lower value 0.843 | S. cerevisiae deletion strains, locus YPL051W, strain arl3, stronger effect = lower value 0.789 | S. cerevisiae deletion strains, locus YPL106C, strain sse1, stronger effect = lower value 1.17 [resistant] | S. cerevisiae deletion strains, locus YPR163C, strain tif3, stronger effect = lower value 0.575 | S. cerevisiae deletion strains, strain wtn01, stronger effect = lower value 0.776 | S. cerevisiae strains, strain wild type, stronger effect = lower value 0.833
0.826 (active) and 0.893 (inactive): S. cerevisiae deletion strains, locus YNL153C, strain GIM3, stronger effect = lower value
inactive: S. cerevisiae deletion strains, locus YJR043C, strain POL32, stronger effect = lower value 0.93 | S. cerevisiae deletion strains, locus YJR066W, strain TOR1, stronger effect = lower value 0.939 | S. cerevisiae deletion strains, locus YKL009W, strain mrt4, stronger effect = lower value 0.963 | S. cerevisiae deletion strains, locus YKL068W, stronger effect = lower value 1.02 | S. cerevisiae deletion strains, locus YKL085W, strain MDH1 (second series), stronger effect = lower value 1.02 | S. cerevisiae deletion strains, locus YKL085W, strain MDH1, stronger effect = lower value 1.02 | S. cerevisiae deletion strains, locus YKL160W, strain elf1, stronger effect = lower value 0.904 | S. cerevisiae deletion strains, locus YKR026C, strain gcn3, stronger effect = lower value 1.03 | S. cerevisiae deletion strains, locus YKR091W, strain srl3, stronger effect = lower value 1.03 | S. cerevisiae deletion strains, locus YLL001W, strain dnm1, stronger effect = lower value 0.958 | S. cerevisiae deletion strains, locus YLL026W, stronger effect = lower value 0.947 | S. cerevisiae deletion strains, locus YLL041C, strain sdh2, stronger effect = lower value 1.02 | S. cerevisiae deletion strains, locus YLR102C, strain apc9, stronger effect = lower value 1.02 | S. cerevisiae deletion strains, locus YLR113W, strain HOG1, stronger effect = lower value 1.03 | S. cerevisiae deletion strains, locus YLR221C, strain rsa3, stronger effect = lower value 0.923 | S. cerevisiae deletion strains, locus YLR258W, strain gsy2, stronger effect = lower value 0.938 | S. cerevisiae deletion strains, locus YLR262C, strain YPT6 (second series), stronger effect = lower value 0.893 | S. cerevisiae deletion strains, locus YLR262C, strain YPT6, stronger effect = lower value 1.37 | S. cerevisiae deletion strains, locus YLR342W, strain FKS1, stronger effect = lower value 1.01 | S. cerevisiae deletion strains, locus YLR370C, strain arc18, stronger effect = lower value 0.965 | S. cerevisiae deletion strains, locus YLR371W, strain rom2, stronger effect = lower value 1 | S. cerevisiae deletion strains, locus YLR384C, strain iki3, stronger effect = lower value 0.999 | S. cerevisiae deletion strains, locus YML120C, strain ndi1, stronger effect = lower value 0.932 | S. cerevisiae deletion strains, locus YML124C, strain tub3, stronger effect = lower value 0.994 | S. cerevisiae deletion strains, locus YMR078C, strain ctf18, stronger effect = lower value 1.01 | S. cerevisiae deletion strains, locus YMR129W, stronger effect = lower value 1.03 | S. cerevisiae deletion strains, locus YMR205C, strain PFK2, stronger effect = lower value 0.949 | S. cerevisiae deletion strains, locus YMR231W, strain pep5, stronger effect = lower value 1.01 | S. cerevisiae deletion strains, locus YMR263W, strain SAP30, stronger effect = lower value 0.996 | S. cerevisiae deletion strains, locus YNL183C, strain NPR1, stronger effect = lower value 0.971 | S. cerevisiae deletion strains, locus YNL197C, strain WHI3, stronger effect = lower value 0.997 | S. cerevisiae deletion strains, locus YNL209W, strain ssb2, stronger effect = lower value 0.933 | S. cerevisiae deletion strains, locus YNL224C, strain SQS1, stronger effect = lower value 1.04 | S. cerevisiae deletion strains, locus YNL250W, strain rad50, stronger effect = lower value 1 | S. cerevisiae deletion strains, locus YNL271C, strain bni1, stronger effect = lower value 1 | S. cerevisiae deletion strains, locus YNL298W, strain CLA4, stronger effect = lower value 1.02 | S. cerevisiae deletion strains, locus YNR049C, strain mso1, stronger effect = lower value 1.04 | S. cerevisiae deletion strains, locus YOL012C, strain htz1 1.18 | S. cerevisiae deletion strains, locus YOL147C, strain pex11, stronger effect = lower value 0.941 | S. cerevisiae deletion strains, locus YOR061W, strain CKA2, stronger effect = lower value 0.942 | S. cerevisiae deletion strains, locus YOR069W, strain VPS5, stronger effect = lower value 0.963 | S. cerevisiae deletion strains, locus YOR080W, strain dia2, stronger effect = lower value 0.969 | S. cerevisiae deletion strains, locus YOR083W, strain WHI5 (second series), stronger effect = lower value 0.977 | S. cerevisiae deletion strains, locus YOR083W, strain WHI5, stronger effect = lower value 0.944 | S. cerevisiae deletion strains, locus YOR106W, strain vam3, stronger effect = lower value 0.935 | S. cerevisiae deletion strains, locus YOR136W, strain idh2, stronger effect = lower value 0.98 | S. cerevisiae deletion strains, locus YOR144C, strain elg1, stronger effect = lower value 1 | S. cerevisiae deletion strains, locus YOR231W, strain MKK1, stronger effect = lower value 0.991 | S. cerevisiae deletion strains, locus YOR265W, strain rbl2, stronger effect = lower value 0.974 | S. cerevisiae deletion strains, locus YOR316C, strain cot1, stronger effect = lower value 1.02 | S. cerevisiae deletion strains, locus YPL078C, strain atp4, stronger effect = lower value 0.914 | S. cerevisiae deletion strains, locus YPL240C, strain hsp82, stronger effect = lower value 1 | S. cerevisiae deletion strains, locus YPL256C, strain CLN2, stronger effect = lower value 0.99 | S. cerevisiae deletion strains, locus YPR119W, strain clb2, stronger effect = lower value 1.04 | S. cerevisiae deletion strains, locus YPR141C, strain kar3, stronger effect = lower value 1.04 | S. cerevisiae deletion strains, locus YPR167C, strain met16, stronger effect = lower value 0.942
0.89 (active) and 0.969 (inactive): S. cerevisiae deletion strains, locus YPL241C, strain CIN2, stronger effect = lower value
